{"source": "PubChem BioAssay (EPA / NIEHS)", "note": "Results filed as inconclusive are left out. Active and inactive are the calls of the source. The calls were made as follows: active = hit-call score of the fitted dose curve at least 0.9, where 1 is the maximum; inconclusive = response in the unintended direction; inactive = score below 0.9."}
{"target": "Nuclear receptor subfamily 4 group A member 2 (Homo sapiens) (UniProt P43354)", "sequence (P43354 whole entry, looked up)": "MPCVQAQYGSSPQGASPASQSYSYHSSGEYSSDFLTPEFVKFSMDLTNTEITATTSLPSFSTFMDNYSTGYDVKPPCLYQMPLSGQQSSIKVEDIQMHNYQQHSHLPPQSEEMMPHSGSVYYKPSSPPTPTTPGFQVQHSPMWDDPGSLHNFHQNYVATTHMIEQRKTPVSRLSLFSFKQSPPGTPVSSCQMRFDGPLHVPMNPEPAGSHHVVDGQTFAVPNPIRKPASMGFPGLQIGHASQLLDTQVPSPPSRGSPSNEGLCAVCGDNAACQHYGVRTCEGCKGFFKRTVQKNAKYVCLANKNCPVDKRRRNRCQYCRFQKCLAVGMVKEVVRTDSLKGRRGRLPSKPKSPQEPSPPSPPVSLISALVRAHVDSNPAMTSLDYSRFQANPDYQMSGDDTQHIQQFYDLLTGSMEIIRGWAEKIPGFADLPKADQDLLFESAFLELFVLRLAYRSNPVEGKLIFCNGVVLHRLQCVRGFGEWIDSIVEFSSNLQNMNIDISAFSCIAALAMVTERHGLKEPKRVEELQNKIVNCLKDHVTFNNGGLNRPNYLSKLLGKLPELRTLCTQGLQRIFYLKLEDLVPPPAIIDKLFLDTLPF", "experiment": "ATG_NURR1_TRANS: Attagene TRANS-FACTORIAL HepG2 Assay for human Nuclear Receptor Related Protein 1 (NURR1) (AID 2282985)", "settings": "HepG2 Attagene TRANS reporter, mRNA readout", "method": "ATG_TRANS is a cell-based, multiplexed-readout assay that uses HepG2, a human liver cell line, with measurements taken at 24 hours after chemical dosing in a 24-well plate.ATG_NURR1_TRANS is one of 30 assay component(s) measured or calculated from the ATG_TRANS assay. It is designed to make measurements of mRNA induction, a form of inducible reporter, as detected with fluorescence intensity signals by Reverse transcription polymerase chain reaction (RT-PCR) and Capillary electrophoresis technology.Data from the assay component ATG_NURR1_TRANS was analyzed into 1 assay endpoint. This assay endpoint, ATG_NURR1_TRANS, was analyzed in the positive analysis fitting direction relative to DMSO as the negative control and baseline of activity. Using a type of inducible reporter, measures of mRNA for gain-of-signal activity can be used to understand the reporter gene at the transcription factor-level as they relate to the gene NR4A2. Furthermore, this assay endpoint can be referred to as a primary readout, because this assay has produced multiple assay endpoints where this one serves a reporter gene function. To generalize the intended target to other relatable targets, this assay endpoint is annotated to the nuclear receptor intended target family, where the subfamily is orphan.\nHuman liver HepG2 cells are transiently transfected with multiple reporter transcription units (MRTUs) in 6-well plates using FuGene 6 reagent (Roche; 3 ml FuGene/1 mg DNA). The MRTU constructs are regulated by a cis-regulating element (promoter). […] A major difference between the CIS and TRANS system is that in CIS activities of endogenous TFs are measured, whereas the TRANS assay evaluates changes in activities of exogenous, chimeric NR-Gal4 proteins. […] At the end of 24 hour incubation, total RNA was isolated using TriZol reagent (Invitrogen). The isolated RNA is then reverse-transcribed using oligo(dT) primer and Mo-MLV reverse transcriptase (Invitrogen) with DNAse I (Ambion) treatment for 30 min. The one-tenth of the produced cDNA was amplified by PCR using Taq DNA polymerase (Invitrogen) and two reporter sequence-specific primers. The PCR products were fluorescently labeled by primer extension with 6-arboxyfluorescein (6-FAM) 5'-labeled reporter sequence-specific primer (2 min at 95 C, 20 s at 68 C and 10 min at 72 C) and these products were digested with 5U of HpaI (New England Biolabs) for 2h at 37 C. The fragments were purified using Qiaquick PCR columns (Qiagen), analyzed on an ABI 3130xL genetic analyzer (Applied Biosystems) with peak positions identified by using a set of X-rhodamine (ROX)-labeled MapMarker1000 molecular weight standards (BioVentures). The raw capillary electrophoresis data was processed using Attagraph software (Attagene)."}
{"smiles": "C/C=C(\\C)C(=O)OCCc1ccccc1", "outcome": "inactive"}
{"smiles": "Cc1ccc(OC(=O)c2ccccc2O)cc1", "outcome": "inactive"}
{"smiles": "C[C@H](CCC(=O)NCC(=O)O)[C@H]1CC[C@H]2[C@@H]3[C@H](O)C[C@@H]4C[C@H](O)CC[C@]4(C)[C@H]3C[C@H](O)[C@]12C", "outcome": "inactive"}
{"smiles": "O=P(O)(O)O", "outcome": "inactive"}
{"smiles": "ClC(c1ccccc1)(c1ccccc1)c1ccccc1", "outcome": "inactive"}
{"smiles": "O=C(CS)OCCOC(=O)CS", "AC50": "52.4 µM (active)"}
{"smiles": "C=CC(=O)OCCC#N", "outcome": "inactive"}
{"smiles": "CC1=C(Br)C(=O)C(Br)=C/C1=C(/c1ccccc1S(=O)(=O)O)c1cc(Br)c(O)c(Br)c1C", "outcome": "inactive"}
{"smiles": "N#Cc1ccc(CC(=O)c2cccc(C(F)(F)F)c2)cc1", "AC50": "100 µM (active)"}
{"smiles": "CC(CN=Cc1ccccc1O)N=Cc1ccccc1O", "note": "(stereo not given)", "outcome": "inactive"}
{"smiles": "O=C(Nc1ccc2c(O)c(N=Nc3ccc(N=Nc4ccc(S(=O)(=O)O)cc4)cc3)c(S(=O)(=O)O)cc2c1)c1ccccc1", "outcome": "inactive"}
{"smiles": "CC=Cc1ccc(OCC)c(O)c1", "outcome": "inactive"}
{"smiles": "C[C@@H]1CCN(C(=O)[C@H](CCCN=C(N)N)NS(=O)(=O)c2cccc3c2NC[C@H](C)C3)[C@@H](C(=O)O)C1", "outcome": "inactive"}
{"smiles": "O=c1c(O)c(-c2ccc(O)cc2)oc2cc(O)cc(O)c12", "outcome": "inactive"}
{"smiles": "CN(c1nccc(=O)[nH]1)C1CCN(c2nc3ccccc3n2Cc2ccc(F)cc2)CC1", "outcome": "inactive"}
{"smiles": "OCCc1ccccc1", "outcome": "inactive"}
{"smiles": "c1ccc2[nH]cnc2c1", "outcome": "inactive"}
{"smiles": "Nc1ccccc1[N+](=O)[O-]", "outcome": "inactive"}
{"smiles": "CC(=O)C(C)O", "note": "(stereo not given)", "outcome": "inactive"}
{"smiles": "COc1cccc(OC)c1O", "outcome": "inactive"}
{"smiles": "CC=Cc1ccc(OC)c(OC)c1", "outcome": "inactive"}
{"smiles": "C=CC(C)C#N", "note": "(stereo not given)", "outcome": "inactive"}
{"smiles": "COC(=O)c1ccc([N+](=O)[O-])cc1", "outcome": "inactive"}
{"smiles": "O=C(CC(=O)c1ccccc1)c1ccccc1", "outcome": "inactive"}
{"smiles": "O=C(O)c1cc(C(=O)O)cc([N+](=O)[O-])c1", "outcome": "inactive"}
{"smiles": "C=CCOC(=O)CCCCCC", "outcome": "inactive"}
{"smiles": "NCCNc1cccc2ccccc12", "outcome": "inactive"}
{"smiles": "Cc1c(OCC(F)(F)F)ccnc1CS(=O)c1nc2ccccc2[nH]1", "note": "(stereo not given)", "AC50": "36.7 µM (active)"}
{"smiles": "C=CCCCCCCCCCC", "outcome": "inactive"}
{"smiles": "c1ccc2cc(Nc3ccc(Nc4ccc5ccccc5c4)cc3)ccc2c1", "outcome": "inactive"}
{"smiles": "CCOC(=O)C(C#N)=C(c1ccccc1)c1ccccc1", "AC50": "100 µM (active)"}
{"smiles": "C=Cc1ccncc1", "AC50": "100 µM (active)"}
{"smiles": "C=C(C)C(=O)OCC(CC)(COC(=O)C(=C)C)COC(=O)C(=C)C", "outcome": "inactive"}
{"smiles": "CCCC(=O)C(CC)Sc1ccoc1C", "note": "(stereo not given)", "outcome": "inactive"}
{"smiles": "c1ccc(Oc2ccccc2)cc1", "outcome": "inactive"}
{"smiles": "CC(C)CCCCCCCCCCCCCCC(=O)O", "outcome": "inactive"}
{"smiles": "CCCC(C)C(O)CC", "note": "(stereo not given)", "outcome": "inactive"}
{"smiles": "NCC1CCCC(CN)C1", "note": "(stereo not given)", "outcome": "inactive"}
{"smiles": "CC(=O)c1c(C)c([N+](=O)[O-])c(C(C)(C)C)c([N+](=O)[O-])c1C", "AC50": "10.2 µM (active)"}
{"smiles": "CCCCCCCC/C=C\\CCCCCCCC(=O)OCC", "outcome": "inactive"}
